Compound activity (PubChem)
Hits are enriched below; roughly 1.1% of the tested compounds scored in any of these assays.
Mito fusion act – blocks mitochondrial division or promotes mitochondrial fusion; actives 0.23% (n = 320,000); Potency, µM (doses to about 46.1 µM), for inactives: at the highest dose growth rescue (activation), most hits filed as activators; S. cerevisiae fusion-defective mutant growth rescue, CellTiterGlo 48 h; AID 485298; active means well fitted activation curve with a large enough effect; inconclusive means small, poorly fitted or top-dose-only effect; inactive means no such curve, though single readings can be large or run the other way; further: potency means the concentration at half of the fitted maximal effect; % of control where 0% means no effect; nearly all actives have a fitted effect of over 45% in size
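Read-out: ATP-based luminescence (CellTiterGlo, 10 min ambient) reporting growth of fusion-defective ts yeast after 48 hours at 37C on glycerol/ethanol YPEG medium in the presence of compound.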
Six1-Eya2 inh – Six1/Eya2 interaction inhibition; Q15475+O00167; AlphaScreen GST-Six1/His-Eya2 binding, biochemical; hits give low values; activity change, % (test concentration not listed); actives 0.56% (n = 360,000); further: on the % scale 0 is the no-effect control and ±100 the full control effect
Target sequence (O00167 whole entry, looked up): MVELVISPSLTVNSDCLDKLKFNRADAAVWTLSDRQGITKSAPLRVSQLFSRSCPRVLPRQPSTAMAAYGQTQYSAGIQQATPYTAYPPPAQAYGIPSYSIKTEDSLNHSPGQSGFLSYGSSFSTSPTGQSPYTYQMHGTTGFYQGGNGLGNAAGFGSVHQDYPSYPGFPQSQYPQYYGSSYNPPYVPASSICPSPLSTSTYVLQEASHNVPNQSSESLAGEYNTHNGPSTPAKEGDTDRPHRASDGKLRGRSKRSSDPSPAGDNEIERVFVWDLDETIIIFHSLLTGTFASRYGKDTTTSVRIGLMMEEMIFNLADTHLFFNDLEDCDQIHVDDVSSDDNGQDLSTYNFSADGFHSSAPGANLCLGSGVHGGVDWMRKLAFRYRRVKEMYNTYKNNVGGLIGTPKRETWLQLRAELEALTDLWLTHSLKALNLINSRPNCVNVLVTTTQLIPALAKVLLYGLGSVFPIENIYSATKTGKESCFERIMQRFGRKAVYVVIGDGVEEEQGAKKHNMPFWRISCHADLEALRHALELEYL
Target sequence (Q15475 whole entry, looked up): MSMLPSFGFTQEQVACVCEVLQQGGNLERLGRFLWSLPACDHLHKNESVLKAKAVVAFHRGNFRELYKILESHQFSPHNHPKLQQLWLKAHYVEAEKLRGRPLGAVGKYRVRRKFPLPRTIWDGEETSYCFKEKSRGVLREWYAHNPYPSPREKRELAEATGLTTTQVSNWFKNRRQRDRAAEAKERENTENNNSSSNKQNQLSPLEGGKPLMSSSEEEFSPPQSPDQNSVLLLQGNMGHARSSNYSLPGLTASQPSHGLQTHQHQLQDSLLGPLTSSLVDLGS
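Compounds are tested against tagged Six1 and Eya2 proteins bridged by glutathione donor and nickel acceptor beads; after a one-hour incubation at 37 °C without light, AlphaScreen emission is recorded.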
uPA surface inh – blocks generation of uPA at the cell surface; cell surface uPA generation assay, qHTS; Potency, µM (top dose mostly 38.3 µM), for the others: at the highest dose activity change, negative = inhibition, most hits filed as inhibitors; actives 0.31% (n = 330,000); AID 540303; active means well fitted inhibition curve with a large enough effect; inconclusive means small, poorly fitted or top-dose-only effect; inactive means no such curve, though single readings can be large or run the other way; tested in mouse RAW 264.7 cells; further: potency means the concentration at half of the fitted maximal effect; on the % scale 0 is the no-effect control and ±100 the full control effect; nearly all actives have a fitted effect of over 55% in size
CtBP-E1A inh – inhibitors of CtBP/E1A interaction; actives 0.49% (n = 340,000); AlphaScreen GST-E1A/His-CtBP binding, 1536-well; hits give low values; activity change, % (concentration not given with the values); further: on the % scale 0 is the no-effect control and ±100 the full control effect
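Homogeneous bead-based format: GST-tagged E1A captured on glutathione donor beads, His-tagged CtBP on nickel acceptor beads; compounds precede bead addition by 2 h at 37 °C.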
MBNL1 CUG block – blocks human MBNL1 binding to CUG repeat RNA; Q9NR56; TR-FRET MBNL1-His/biotin-(CUG)12 binding, 665/545 ratio; Potency, µM (top dose mostly 57.5 µM), without a hit: at the top dose activity change, negative = inhibition, hits mostly inhibitors; actives 0.036% (n = 280,000); AID 2675; active means well fitted inhibition curve with a large enough effect in the signal ratio, with a control signal flat, not every such curve was filed as active; inconclusive means small, poorly fitted or top-dose-only effect, or effect the other way, or a change in a side signal; inactive means no such curve, though single readings can be large or run the other way; the % refers to the signal ratio; further: potency means the concentration at half of the fitted maximal effect; on the % scale 0 is the no-effect control and ±100 the full control effect
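MBNL1-His + Biotin-(CUG)12, cpd titration 92 nM–58 uM; Tb anti-His Ab 0.055 ng/ul, SA-XL665 5 nM (final); 60 min RT; ratiometric 665/545 nm, Ex 340 nm; normalized to buffer and full-complex controls.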
Active calls of the source: *; ? = inconclusive; · = no result shown; ! = repeats disagree; [ ] = another dose, or the depositor's remark. Unless noted, no stated cut-off is given here; in the data, active means activity change below about -65%; inconclusive means mostly about -30% to -63%; inactive means weaker than that.

SMILES	Mito fusion act	Six1-Eya2 inh	uPA surface inh	CtBP-E1A inh	MBNL1 CUG block
Brc1ccc2[nH]c3c(c2c1)CCC3	-1.6%	5.0	3.2%	-1.9	·
COc1cccc(NC(=O)C2(C)CCCN(C(C)C)C2)c1 (stereo not given)	·	-3.3	·	7.8	·
CC(=O)Oc1ccc(/C=C2/Oc3ccccc3C2=O)cc1	-6.9%	6.9	-7.5%	7.2	·
COc1ccc(NC(=O)CN2C(=O)COc3ccc(S(=O)(=O)N4CCCCC4)cc32)c(OC)c1	-6.1%	-0.6	-2.6%	-7.0	-3.5%
O=C(CCl)Nc1cccc(S(=O)(=O)NC2=NCCCCC2)c1	·	15.0	2.51µM*	·	·
COc1ccc(-c2cc3cc(OC)c(OC)cc3cn2)cc1	·	-18.1	-18.1%	?	·
S=C(NCc1ccco1)N1CCN(Cc2ccco2)CC1	-1.1%	-1.2	0.9%	-0.6	-14.9%
CCCC(=O)NC(c1ccc(OC)cc1)c1ccc2cccnc2c1O (stereo not given)	-0.7%	-89.7*	-0.5%	-88.3*	52.9%
COc1c2ccoc2cc2oc(=O)ccc12	·	6.5	1.3%	3.3	·
O=C(N[C@@H]1CC[C@@H](CCNS(=O)(=O)c2ccc(Cl)cc2)O[C@@H]1CO)c1cccnc1	·	2.9	·	-1.1	·
CCOc1ccc(C(=O)N/N=C/c2cc([N+](=O)[O-])cs2)cc1	0.9%	-23.6	-6.2%	-18.6	91.1%
O=C(NC(=S)NNC(=O)c1ccccc1O)c1ccc([N+](=O)[O-])cc1	-0.8%	-86.4*	?	·	-1.3%
O=C(N/N=C/C(Br)=C/c1ccccc1)c1ccccc1[N+](=O)[O-]	-13.1%	-21.4	-24.2%	-92.5*	?
CC(=O)OCC(=O)[C@H]1CC[C@H]2[C@@H]3CCC4=CC(=O)CC[C@]4(C)[C@H]3CC[C@]12C	12.5%	2.7	-12.4%	-25.6	-1.4%
CCOC(=O)C1=C(C)NC(C)=C(C(=O)OCC)C1c1c(F)c(F)c(F)c(F)c1F	2.31µM*	·	·	·	·
COc1ccc2c(c1)C(=O)C1(CC2)OC1c1cccnc1 (stereo not given)	·	0.4	·	-4.1	·
CCOC(=O)c1cnc(-n2nc(C)cc2C)nc1NC1CCCCC1	-2.8%	-5.8	-11.7%	-11.0	-5.2%
Cc1cc(C)nc(Nc2nc(C(N)c3ccccc3)cs2)n1 (stereo not given)	·	-68.7*	·	-67.5*	·
CCOc1ccc2c(ccc(/C=C/c3cc(C)c4cccnc4c3O)[n+]2C)c1	·	-90.1*	-5.1%	-93.7*	·
COc1ccc(S(=O)(=O)Nc2ccccn2)cc1	-0.6%	4.8	3.9%	9.6	-17.7%
COc1ccc(CN2CCC3CC2c2cc(-c4cccc(C)c4)ccc23)cc1 (stereo not given)	·	-14.9	-18.7%	-10.6	·
O=C(O)c1cc(O)c2c(c1)[C@H]([C@H]1c3cc(C(=O)O)cc(O)c3C(=O)c3c(O[C@@H]4O[C@H](CO)[C@@H](O)[C@H](O)[C@H]4O)cccc31)c1cccc(OC3O[C@H](CO)[C@@H](O)[C@H](O)[C@H]3O)c1C2=O (stereo not given in full)	-17.5%	-73.6*	1.4%	?	·
CC(C1SC(=S)NC1=O)C1SC(=S)NC1=O (stereo not given)	·	-83.3*	·	-72.8*	·
Cc1cc(NC(=O)CSc2nnc(CNC(=O)c3c(F)cccc3F)o2)no1	-1.8%	?	-1.5%	-80.1*	-4.7%
O=C1C2C3C=CC(C3=C3CCCCC3)C2C(=O)N1c1ccccc1 (stereo not given)	1.2%	5.2	7.9%	2.1	4.1%
SMILES	Mito fusion act	Six1-Eya2 inh	uPA surface inh	CtBP-E1A inh	MBNL1 CUG block
O=C(NC(=S)NNC(=O)c1ccccc1O)c1ccc(F)cc1	-5.8%	-91.4*	-14.4%	-94.2*	-3.4%
COc1cccc(N2[C@@H](CC(C)=O)c3ccc(/C=C/C(C)=O)cc3S2(=O)=O)c1	·	0.3	3.16µM*	3.4	·
CCOC(=O)C1CCN(C(=O)CCS(=O)(=O)c2ccc3c(c2)CCN3C(=O)CC)CC1	2.0%	4.5	-3.8%	-7.7	-2.1%
Cc1ccc(-c2cc(C(=O)N/N=C/C=C/c3ccccc3)n[nH]2)s1	15.8µM*	-16.0	-20.4%	-16.4	-3.1%
CCN=c1scc(-c2cccs2)n1/N=C/c1cc(OC)ccc1O	-1.0%	?	-2.5%	?	·
Oc1ccc(-c2csc(Nc3ccccn3)n2)cc1O	-4.0%	-24.1	3.98µM*	·	8.5%
CCOc1ccc(-c2nc(C#N)c(NCc3ccc4c(c3)OCO4)o2)cc1	2.9%	-0.4	?	-2.2	3.5%
CC(C)NC(=O)C1(C)CCN1C(=O)c1ccccc1 (stereo not given)	·	6.3	·	1.9	·
COc1cc(C(=O)N/N=C/c2cc([N+](=O)[O-])cs2)cc(OC)c1OC	-49.9%	?	-13.2%	-71.8*	?
CC(/C=N/NC(=O)c1n[nH]c2c1CCC2)=C\c1ccccc1	-2.3%	4.7	-13.4%	-7.1	13.7%
OCC[C@H]1NCc2cc(CO)cc(-c3ccccc3)c21	·	-28.3	-1.4%	1.6	·
CCCCn1c(C)cc2c(c1=O)C1O[C@](c3ccsc3)(Cc3ccccc31)O2	3.6%[9.22 µM]	·	·	·	-6.2%[11.5 µM]
COc1cc(N2CCCC2)c(OC)cc1/C=C(/C#N)c1ccc(F)cc1	5.9%	-78.3*	6.1%	?	-14.0%
Cc1ccccc1OCC(=O)N/N=C/c1cccc(Oc2ccc([N+](=O)[O-])cc2[N+](=O)[O-])c1	8.1%	-21.7	11.2µM*	3.3	?
O=c1[nH]cnc2nn(-c3ccccc3)nc12	1.5%	?	-1.6%	-65.4*	16.0%
O=C(NCc1ccncc1)[C@@H]1CCCN1C(=O)[C@H]1CCCN1	·	-2.5	·	3.3	·
COc1cc2c(cc1OC)/C(=C/c1ccc(Br)cc1)C(=O)OC2	15.8µM*	-3.3	-12.2%	9.3	-3.5%
CCC(NC(=O)C(C)NC)C(=O)N1CCCC1C(=O)NC1CCCc2ccccc21 (stereo not given)	-7.5%	11.9	0.398µM*	9.3	·
Cc1nc2[nH]c(=S)[nH]c(=O)c2nc1C	·	-12.2	-0.7%	-1.9	·
COc1ccc(-c2cc(C(=O)N/N=C(\C)c3cccnc3)c3ccccc3n2)cc1	-5.9%	-3.7	8.91µM*	9.3	15.8%
CCn1c(C)nc2cc(C(=O)N/N=C/c3ccc(O)c(O)c3O)ccc21	0.3%	-89.7*	-0.6%	-92.6*	?
CCCCn1c(=N)c(S(=O)(=O)c2ccc(C)cc2)cc2c(=O)n3cc(C)ccc3nc21	-0.4%	·	·	·	·
COc1cc(NC(=O)CN2C(=O)COc3ccc(S(=O)(=O)N4CCCCC4)cc32)cc(OC)c1	-10.4%	?	-5.3%	-72.9*	-4.1%
Cc1ccc2c(c1C)NC(C(=O)O)C1CC=CC21 (stereo not given)	3.2%	-25.6	13.9%	-5.7	9.2%
Cn1c(=O)c2c(n3c4ccccc4nc13)NC(=O)CC2c1ccccc1F (stereo not given)	-1.2%	·	·	·	·
CCOc1ccccc1-n1c(SCC(N)=O)nnc1-c1ccc(O)cc1	0.4%	-89.7*	·	-90.4*	-12.6%
CN(C)c1ccc(C(c2ccc(N(C)C)cc2)C(O)c2ccccc2)cc1 (stereo not given)	·	-65.2*	7.9%	-2.0	·
